Activity calls are given as the source filed them.
Assays:
Albumin (Bos taurus) = Albumin (Bos taurus) (UniProt P02769); assay: compounds binding labelled BSA control protein – biochemical, small-molecule microarray, Alexa647 label, 635/667 nm fluorescence, artefact control for SMM control protein annotation, profiling panel (AID 1118); details: BSA-A647 binding, fluorescence 635 nm, higher = more signal;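 note: score merges 667 nm emission intensity and signal-to-noise per printed compound spot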
[1] = probe aXIP binding to arrayed compounds – biochemical, NeuroSMM set, 635/667 nm fluorescence, primary screen (AID 1119); details: small-molecule microarray, higher = more signal, called active from +8 up or from −8 down;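 note: probe is the protein aXip251-270 applied at 1 µg/mL to compound-printed slides; binding of probe to printed compounds measured as 667 nm fluorescence plus signal to noise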
[2] = probe aNOTCH3 binding on compound microarray – biochemical, small-molecule microarray, 635/667 nm fluorescence, primary screen (AID 1120); details: higher = more signal;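 note: probe is a biotin-tagged antibody raised against NOTCH3 rather than NOTCH3 protein; score merges spot fluorescence near 667 nm with spot signal to noise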
[3] = probe aNOTCH2 binding on compound microarray – biochemical, small-molecule microarray, 635/667 nm fluorescence, primary screen (AID 1121); details: higher = more signal;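 note: score merges feature fluorescence read at 667 nm with its signal to noise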
[4] = molecular target: Carbonic anhydrase 2 (Homo sapiens) (UniProt P00918); assay: compounds binding carbonic anhydrase 2 – biochemical, small-molecule microarray, Alexa647-labelled CAII, profiling panel (AID 1122); details: CAII-A647 binding fluorescence, higher = more signal
[5] = COS7 lysate on small-molecule microarray, probe aHis, 635 nm (AID 1123); details: COS7 cell lysate, fluorescence, higher = more signal;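 note: z-score combines 667nm fluorescence intensity with signal-to-noise per printed compound spot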
[6] = probe aLAP1 signal on lysate-treated microarray – cell lysate, small-molecule microarray, COS7 lysate, primary screen (AID 1124); details: probe aLAP1, fluorescence, higher = more signal;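 note: lysate comes from COS7 cells expressing LAP1 and is applied at 0.3 µg/mL; score merges spot fluorescence near 667 nm with signal-to-noise over triplicate slides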
Sam68 (KHDRBS1) = assay: compounds binding KHDRBS1 protein – biochemical, small-molecule microarray, 635 nm fluorescence, primary screen (AID 1125); details: higher = more signal;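 note: score merges 667 nm channel intensity with signal to noise over triplicate slides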
[7] = system: Chordin-like protein 2 (CHRDL2); assay: compounds binding chordin-like 2 – biochemical, small-molecule microarray, 635 nm fluorescence, primary screen (AID 1126); details: fluorescence 635 nm, higher = more signal;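 note: printed compound slides probed with Chrdl2 protein at 4 µg/mL for 1 h at 4 C; score merges 667 nm emission intensity with signal to noise over three replicate slides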
[8] = molecular target: Concanavalin-A (Canavalia ensiformis) (UniProt P02866); assay: compounds binding concanavalin A lectin – biochemical, small-molecule microarray, Alexa647 label, 635 nm, artefact control for SMM control protein annotation, primary screen (AID 1127); details: ConA-A647 binding fluorescence, higher = more signal;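 note: z combines 667 nm emission intensity with signal-to-noise across three replicate slides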
[9] = compounds binding Alexa647 anti-His antibody – biochemical, small-molecule microarray, 635 nm fluorescence, artefact control for SMM control protein annotation, primary screen (AID 1128); details: higher = more signal;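 note: score merges feature fluorescence with signal-to-noise for each printed compound spot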
[10] = system: Human papillomavirus type 1a E7 protein (residues 1-88); assay: HPV1a E7 small-molecule binders, primary screen, biochemical, small-molecule microarray, residues 1-88, 635 nm (AID 1129); details: small-molecule microarray binding, fluorescence 635 nm; higher = more signal
[11] = molecular target: Focal adhesion kinase 1 (Homo sapiens) (UniProt Q05397); assay: PTK2 protein binding on printed compound slides – biochemical, small-molecule microarray, 635/667 nm fluorescence, BSA, DTT, primary screen (AID 1130); details: 635 nm fluorescence, higher = more signal;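 note: composite of spot emission at 667 nm and signal to noise over triplicate slides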
[12] = system: Fibrinogen (Alexa647-labelled); assay: Alexa647-fibrinogen binding to printed small molecules – biochemical, small-molecule microarray, 635/667 nm fluorescence, artefact control for SMM control-protein annotation, profiling panel (AID 1131); details: fibrinogen-A647 binding fluorescence, higher = more signal;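 note: z-score merges 667 nm fluorescence with per-spot signal-to-noise over triplicate slides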
[13] = molecular target: Follistatin (Homo sapiens) (UniProt P19883); assay: FST protein binding to printed compounds – biochemical, small-molecule microarray, 635/667 nm fluorescence, primary screen (AID 1132); details: 635 nm fluorescence, higher = more signal
[14] = molecular target: Fibroblast growth factor 2 (Homo sapiens) (UniProt P09038); assay: basic fibroblast growth factor binding to printed compounds – biochemical, small-molecule microarray, 635/667 nm fluorescence, primary screen (AID 1133); details: FGF2, fluorescence 635/667, higher = more signal
[15] = JC-1 mitochondrial potential readout, lung cancer cells – cell-based, A549, JC-1 fluorescence, basal, 24 h, 100 nL, profiling panel (AID 1138); details: higher = more signal;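 note: A549 lung adenocarcinoma cells under basal conditions with no added stimulus; test concentration not given here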
Lefty1 = Lefty1 protein binding to printed compounds – biochemical, small-molecule microarray, 635/667 nm fluorescence, primary screen (AID 1139); details: fluorescence 635/667, higher = more signal
[16] = system: wheat germ agglutinin (Triticum aestivum), Alexa647-labelled; assay: Alexa647-WGA lectin binding to printed small molecules – biochemical, small-molecule microarray, 635/667 nm fluorescence, artefact control for SMM control-protein annotation, profiling panel (AID 1140); details: WGA-A647 binding, 635 nm fluorescence, higher = more signal;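 note: score merges 667 nm feature emission with signal to noise over triplicate slides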
[17] = molecular target: Luciferin 4-monooxygenase (Photinus pyralis) (UniProt P08659); assay: inhibition of purified Photinus pyralis luciferase – biochemical, luminescence, purified enzyme, 2006 set, primary screen (AID 1141); details: purified firefly luciferase, SteadyGlo luminescence, 30 min; higher = more signal, called active from +8 up or from −8 down;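 note: cell-free assay with purified firefly luciferase at 100 ng per well in PBS; test concentration not given here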
Sequence of Luciferin 4-monooxygenase (Photinus pyralis) (P08659 whole entry, looked up): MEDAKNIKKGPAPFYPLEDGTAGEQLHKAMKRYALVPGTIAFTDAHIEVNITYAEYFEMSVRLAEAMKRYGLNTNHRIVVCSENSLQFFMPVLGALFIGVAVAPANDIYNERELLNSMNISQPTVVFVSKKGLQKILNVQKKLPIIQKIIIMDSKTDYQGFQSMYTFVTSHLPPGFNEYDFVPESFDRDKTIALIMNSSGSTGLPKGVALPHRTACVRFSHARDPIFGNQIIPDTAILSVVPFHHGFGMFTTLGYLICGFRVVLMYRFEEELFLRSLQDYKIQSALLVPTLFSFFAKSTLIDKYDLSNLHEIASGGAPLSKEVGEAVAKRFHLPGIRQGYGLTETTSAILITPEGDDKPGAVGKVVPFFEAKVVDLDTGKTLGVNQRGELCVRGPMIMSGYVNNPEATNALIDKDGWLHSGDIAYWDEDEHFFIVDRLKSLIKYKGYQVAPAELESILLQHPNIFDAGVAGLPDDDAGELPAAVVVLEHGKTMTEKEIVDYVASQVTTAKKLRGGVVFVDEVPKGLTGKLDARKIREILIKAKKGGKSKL

Sequence of Fibroblast growth factor 2 (Homo sapiens) (P09038 whole entry, looked up): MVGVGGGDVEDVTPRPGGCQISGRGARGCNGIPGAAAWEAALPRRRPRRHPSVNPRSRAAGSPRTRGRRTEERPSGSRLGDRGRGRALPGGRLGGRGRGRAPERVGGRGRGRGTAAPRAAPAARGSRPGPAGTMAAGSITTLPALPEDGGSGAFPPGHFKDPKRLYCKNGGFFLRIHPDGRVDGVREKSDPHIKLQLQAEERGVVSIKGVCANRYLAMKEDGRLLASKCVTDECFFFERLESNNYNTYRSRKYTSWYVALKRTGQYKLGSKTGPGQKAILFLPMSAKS
Sequence of Follistatin (Homo sapiens) (P19883 whole entry, looked up): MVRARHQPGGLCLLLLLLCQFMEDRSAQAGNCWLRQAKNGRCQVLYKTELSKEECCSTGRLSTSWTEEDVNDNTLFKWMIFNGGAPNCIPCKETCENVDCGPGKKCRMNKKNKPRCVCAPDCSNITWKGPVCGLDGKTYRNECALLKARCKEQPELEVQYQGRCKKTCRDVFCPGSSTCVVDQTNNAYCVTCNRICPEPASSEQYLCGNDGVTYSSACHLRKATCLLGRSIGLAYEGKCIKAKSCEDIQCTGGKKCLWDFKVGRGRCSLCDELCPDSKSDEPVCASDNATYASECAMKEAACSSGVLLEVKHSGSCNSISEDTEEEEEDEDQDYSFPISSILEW
Sequence of Focal adhesion kinase 1 (Homo sapiens) (Q05397 whole entry, looked up): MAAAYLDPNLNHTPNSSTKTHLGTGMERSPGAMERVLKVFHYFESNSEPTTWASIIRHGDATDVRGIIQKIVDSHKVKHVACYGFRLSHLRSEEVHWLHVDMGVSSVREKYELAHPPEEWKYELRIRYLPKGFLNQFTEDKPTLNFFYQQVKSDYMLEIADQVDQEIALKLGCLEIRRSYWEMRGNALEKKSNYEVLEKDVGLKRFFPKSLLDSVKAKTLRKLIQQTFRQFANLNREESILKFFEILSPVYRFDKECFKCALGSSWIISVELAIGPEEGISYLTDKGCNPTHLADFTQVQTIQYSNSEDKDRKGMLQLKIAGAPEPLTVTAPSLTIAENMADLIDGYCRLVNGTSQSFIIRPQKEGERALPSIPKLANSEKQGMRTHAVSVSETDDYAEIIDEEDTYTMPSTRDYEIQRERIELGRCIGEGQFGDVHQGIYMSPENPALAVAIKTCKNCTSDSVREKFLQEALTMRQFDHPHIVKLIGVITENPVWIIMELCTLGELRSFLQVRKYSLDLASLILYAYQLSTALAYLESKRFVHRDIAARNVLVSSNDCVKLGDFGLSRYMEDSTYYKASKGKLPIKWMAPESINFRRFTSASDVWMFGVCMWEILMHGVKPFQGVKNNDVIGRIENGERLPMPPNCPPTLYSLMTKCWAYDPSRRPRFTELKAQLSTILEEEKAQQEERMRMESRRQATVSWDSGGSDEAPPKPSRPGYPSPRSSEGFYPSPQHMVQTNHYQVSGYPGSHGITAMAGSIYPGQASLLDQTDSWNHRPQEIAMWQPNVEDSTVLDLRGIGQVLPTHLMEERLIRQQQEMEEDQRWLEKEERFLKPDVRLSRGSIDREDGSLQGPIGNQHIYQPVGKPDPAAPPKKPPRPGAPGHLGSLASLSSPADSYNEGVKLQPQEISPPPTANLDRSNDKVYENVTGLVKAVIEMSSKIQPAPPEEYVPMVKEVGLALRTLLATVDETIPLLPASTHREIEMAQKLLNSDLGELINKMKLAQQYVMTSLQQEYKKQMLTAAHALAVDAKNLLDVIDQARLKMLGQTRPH
Sequence of Concanavalin-A (Canavalia ensiformis) (P02866 whole entry, looked up): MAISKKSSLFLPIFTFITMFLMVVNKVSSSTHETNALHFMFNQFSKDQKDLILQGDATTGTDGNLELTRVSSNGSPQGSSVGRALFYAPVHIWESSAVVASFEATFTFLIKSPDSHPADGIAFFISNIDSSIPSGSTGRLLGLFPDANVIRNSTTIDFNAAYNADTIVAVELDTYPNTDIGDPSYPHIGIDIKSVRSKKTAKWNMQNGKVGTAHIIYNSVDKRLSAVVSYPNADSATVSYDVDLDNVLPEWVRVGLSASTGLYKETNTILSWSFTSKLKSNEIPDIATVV
Sequence of Albumin (Bos taurus) (P02769 whole entry, looked up): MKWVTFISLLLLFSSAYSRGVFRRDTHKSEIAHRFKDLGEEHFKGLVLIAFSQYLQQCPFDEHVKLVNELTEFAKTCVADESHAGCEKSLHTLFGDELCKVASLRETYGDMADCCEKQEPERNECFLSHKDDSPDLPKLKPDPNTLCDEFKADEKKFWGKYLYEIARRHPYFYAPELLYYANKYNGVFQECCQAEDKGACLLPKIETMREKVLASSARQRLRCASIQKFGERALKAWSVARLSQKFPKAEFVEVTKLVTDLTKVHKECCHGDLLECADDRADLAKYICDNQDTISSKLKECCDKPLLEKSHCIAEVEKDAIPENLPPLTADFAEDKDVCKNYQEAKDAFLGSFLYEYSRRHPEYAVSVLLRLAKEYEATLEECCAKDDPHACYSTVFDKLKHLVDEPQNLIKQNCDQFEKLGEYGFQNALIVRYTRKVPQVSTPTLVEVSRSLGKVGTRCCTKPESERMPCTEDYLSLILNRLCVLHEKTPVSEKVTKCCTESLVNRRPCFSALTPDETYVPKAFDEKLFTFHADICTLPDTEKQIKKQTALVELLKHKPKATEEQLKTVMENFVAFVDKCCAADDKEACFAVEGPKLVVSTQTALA

| Compound | composite z-score (Albumin (Bos taurus)) | composite Z-score [1] | composite z-score [2] | composite z-score [3] | composite z-score [4] | composite z-score [5] | composite z-score [6] | composite z-score (Sam68 (KHDRBS1)) | composite z-score [7] | composite z-score [8] | composite z-score [9] | composite z-score [10] | composite z-score [11] | composite z-score [12] | composite z-score [13] | composite z-score [14] | z-score [15] | composite z-score (Lefty1) | composite z-score [16] | z-score [17] |
| --- | --- | --- | --- | --- | --- | --- | --- | --- | --- | --- | --- | --- | --- | --- | --- | --- | --- | --- | --- | --- |
| CCOC(=O)[C@H]1[C@@H]2C(=O)N3CCC[C@H]3[C@H](O[Si](C(C)C)(C(C)C)C(C)C)[C@H]2C=C2CCN(S(=O)(=O)c3ccc(C)cc3)C[C@H]21 | 0.603 | 0.156 (inactive) | 0.0208 | -0.112 | 0.481 | 1.15 | 0.171 | 1.3 | 0.484 | 1.12 | 0.173 | 0.837 | -0.268 | 0.938 | 0.727 | 0.143 | 1.8 | 0.672 | 0.255 | -0.404 (inactive) |
| O=C1OCC=C[C@H]2OC34C=CCN(Cc5ccccc5)C(=O)[C@H]3N(CCCCCCO)C(=O)[C@@H]4[C@@H]12 (stereo not given in full) | 0.4 | 0.604 (inactive) | -0.302 | -0.162 | 0.914 | 0.0976 | 1.31 | -0.398 | -0.694 | -0.159 | 1.29 | -0.0134 | 0.879 | -1.25 | -0.562 | -0.292 | 0.0814 | -0.128 | 0.206 | -3.54 (inactive) |
| Cc1cc(C)c(C(O)C2C=CC3C(=O)NC(=O)C3N2Nc2ccc(Cl)cc2Cl)c(C)c1 (stereo not given) | 0.961 | 0.234 (inactive) | 0.396 | -0.0125 | 0.575 | 2.94 | 0.772 | 1.1 | -0.48 | 1.09 | 1.37 | 1.22 | 0.941 | 0.966 | 1.08 | 0.752 | -0.318 | -0.0986 | 1.19 | -1.43 (inactive) |
| CN(C)CCCNC(=O)[C@@]1(C)c2ccccc2C(=O)N(Cc2ccccc2)[C@H]1c1ccc(CO)cc1 | -1.05 | -0.194 (inactive) | -0.264 | -0.236 | 0.704 | -0.358 | -0.39 | -0.0419 | -0.19 | -0.371 | 0.761 | -1.49 | -0.3 | -0.995 | 0.392 | -0.0132 | -0.322 | -0.067 | -0.749 | -0.0692 (inactive) |
| CN(C)C(=O)[C@@]1(Cc2ccccc2CN=[N+]=[N-])N=C(c2ccc(OCCCO)cc2)O[C@H]1c1ccccc1CN=[N+]=[N-] | 0.936 | 0.608 (inactive) | 0.602 | 0.202 | 0.703 | 2.79 | 0.15 | 0.873 | -0.103 | 1.07 | 2.33 | 1.21 | 0.419 | 0.856 | 0.652 | -0.025 | 1.43 | -0.483 | 1.12 | 0.184 (inactive) |
| COCCOC(=O)N1C(=O)[C@@]2(c3cc(C#CCCO)ccc31)[C@H](c1ccccc1OCCO)N1[C@H](c3ccccc3)[C@H](c3ccccc3)OC(=O)[C@H]1[C@@H]2C(=O)Nc1nc2ccccc2s1 | 0.802 | 0.048 (inactive) | 0.108 | -0.0352 | 0.729 | 2.02 | 0.967 | 1.29 | 0.0314 | 1.09 | 2.09 | 1.2 | 0.771 | 0.733 | 1.07 | 0.957 | -2.27 | 0.932 | 1.24 | -0.499 (inactive) |
| CC(CO)N1C(=O)[C@@H]2[C@H]3C(=O)OCC=C[C@H]3OC23C=CCN(Cc2ccccc2)C(=O)[C@@H]13 (stereo not given in full) | 0.407 | -0.106 (inactive) | -0.308 | -0.22 | 0.905 | -0.851 | -0.419 | -1.17 | -0.42 | -0.325 | 0.543 | -0.696 | 0.769 | -0.854 | -0.139 | -0.173 | -0.376 | -0.279 | 0.22 | -3.05 (inactive) |
| COc1ccc(C#Cc2ccc3c(c2)[C@]2(C(=O)N3)[C@H](c3ccc(O)cc3)N3[C@H](c4ccccc4)[C@H](c4ccccc4)OC(=O)[C@H]3[C@@H]2C(=O)O)cc1 | 0.496 | 0.708 (inactive) | 0.277 | 0.163 | 0.614 | 1.23 | 0.483 | 0.964 | 0.111 | 0.868 | 2.03 | 1.06 | 0.324 | 0.457 | 0.127 | -0.218 | -2.05 | -0.211 | -0.178 | -1.37 (inactive) |
| COCCOC(=O)N1C(=O)[C@@]2(c3cc(C#CC4=CCCCC4)ccc31)[C@H](c1ccc(O)cc1)N1[C@H](c3ccccc3)[C@H](c3ccccc3)OC(=O)[C@H]1[C@@H]2C(=O)N1CCN(c2ncccn2)CC1 | -1.34 | -0.551 (inactive) | -0.345 | -0.156 | -0.391 | -0.147 | 0.601 | -0.535 | -1.21 | -0.217 | -0.849 | -1.1 | -0.415 | -0.805 | -1.02 | -0.958 | 0.381 | -1.14 | -0.649 | 1.18 (inactive) |
| C=CCC(OC(C)=O)[C@@H]1[C@@H](N(Cc2cc3ccccc3o2)C(=O)c2ccc(-c3ccccc3)cc2)c2cc(OCCCO)ccc2N1C(=O)c1ccc2ccccc2c1 (stereo not given in full) | 0.0005 | 0.142 (inactive) | -0.154 | -0.106 | -0.105 | 0.612 | 0.0944 | 0.095 | 0.0295 | -0.0066 | 0.0895 | 0.0833 | -0.394 | 0.394 | 0.874 | -0.198 | 1.26 | 0.795 | 0.196 | -0.455 (inactive) |

Reference: PubChem BioAssay
